Our source for the Potency and activity, negative = cell killing values is PubChem BioAssay (NCATS).

One test concerns Hek293T. The test is described as follows: Primary qHTS to identify gynecologic anti-cancer compounds using libraries of approved drugs and bioactive compounds (AID 1345084). Note: nearly all actives have a fitted effect of over 55% in size. To be noted: Gynecologic cancer cell panel viability, ATPlite luminescence, 48 h, control line for the selectivity index; series mostly up to 57.5 µM. The gist of the method: (§1)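 Luminescence from the ATPlite ATP-monitoring reagent indicates viable cell number; lower signal means cytotoxicity. Cells received compound 16 h after seeding and were exposed for 48 h across five concentrations.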

A further test deals with JEG-3. The description is as above. Particulars: Gynecologic cancer cell panel viability, ATPlite luminescence, 48 h; series mostly up to 57.5 µM. A digest of the protocol: as §1
A further test deals with OV90. The description is as above. Particulars: Gynecologic cancer cell panel viability, ATPlite luminescence, 48 h; series mostly up to 57.5 µM. A digest of the protocol: as §1
The next test has as its system PA-1. The description is as above. Particulars: Gynecologic cancer cell panel viability, ATPlite luminescence, 48 h; series mostly up to 57.5 µM. The gist of the method: as §1
The next test deals with SKOV3. The description is as above. To be noted: Gynecologic cancer cell panel viability, ATPlite luminescence, 48 h; series mostly up to 57.5 µM. The gist of the method: as §1
Another test deals with Tov-21-G. The test is described as above. Particulars: Gynecologic cancer cell panel viability, ATPlite luminescence, 48 h; series mostly up to 57.5 µM. The gist of the method:
as §1

The subject of the next test is Tov112D. Described as above. Particulars: Gynecologic cancer cell panel viability, ATPlite luminescence, 48 h; series mostly up to 57.5 µM. A digest of the protocol:
as §1

The nature of test [1]: Drug repurposing screens with cells derived from glioblastoma tumor samples (AID 1345199). For activity, negative = cell killing: % is set by controls: 0 for no effect and ±100 for the full control effect. Note: nearly all actives have a fitted effect of over 40% in size. To be noted: GBM patient neurospheres viability, ATP luminescence, 48 h. A digest of the protocol: (§2)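 Four patient lines of CD133+ GBM neurospheres were screened at several concentrations; hits were retested in those lines plus three slower-growing GBM lines, using 48-hour treatment and ATP-based viability.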

In another test the test system is astro. The test is described as above. To be noted: viability, ATP luminescence, 48 h; series mostly up to 45.9 µM. A digest of the protocol:
as §2

Test [2] is described as follows: qHTS assay to identify inhibitors of the type 1 interferon - major histocompatibility complex class I in skeletal muscle: Counter screen cell viability and HiBit confirmation (AID 1347412). Note: nearly all actives have a fitted effect of over 60% in size. Particulars: iHSKM muscle cells + IFN-b, HiBiT or CellTiter-Glo, 24 h. An excerpt:
Assay Submitter (PI): Travis B. Kinder Ph.D. & James Inglese Ph.D. Assay Development and Screening Technology Laboratory (ADST) National Center for Advancing Translational Sciences (NCATS), Rockville, MD National Institute of Health (NIH), Bethesda, Maryland Idiopathic inflammatory myopathies, collectively referred to as myositis, are a group of rare autoimmune diseases characterized by skeletal muscle inflammation, weakness, and usually accompanied by systemic pathologies of the skin, lungs, or vasculature. Current immunosuppressive therapies and glucocorticoids are often not curative and are accompanied by harsh side effects, especially in children with juvenile myositis. We initiated a drug repurposing and development program to identify more targeted, less toxic therapeutics to treat myositis. Although its cause is not known, muscle from a subset of patients have an abundance of the inflammatory type 1 interferon (IFN) and a down-stream product major histocompatibility complex class I (MHC class I), which are both thought to contribute to damage and weakness. We conducted quantitative high throughput screening on 6,576 compounds (4,679 unique) through a series of cell-based assays to identify those that inhibit the IFN-stimulated expression of MHC class I in muscle precursor cells (myoblasts). The compound identification and evaluation strategy utilized a primary screen with reporter-tagged MHC class I in genome-engineered myoblasts, ATP content counter screen for viability, HLA-ABC immunofluorescence secondary screen, and HLA-B RT-qPCR tertiary screen. The primary screen utilized CRISPR/Cas9 genome-engineering of immortalized human myoblasts, C25cl48, where a pro-luminescent reporter HiBit was fused to the C-terminus of endogenous MHC class I allele HLA-B*08:01 (HLA-B HiBit myoblasts). HiBit is an 11 amino acid fragment of NanoLuc luminescent reporter (Promega Corporation), and when complexed to the larger LgBit fragment, the reconstituted enzyme produces light in the presence of furimazine substrate (Schwinn et al., 2018). Briefly, HLA-B HiBit myoblasts were plated into 1536-well plates, treated with 4.0 ng/ml human IFN-beta and 650 inhibitory compounds identified from primary screening in a 12-point, 1:3 titration with a high final concentration of 46 uM. Compounds were pinned into duplicate plates, with one for HiBit confirmation and one for ATP content viability assay. After 24 hrs of treatment, cells were assayed by either Nano-Glo HiBiT Lytic Detection System (Promega) or CellTiter Glo (Promega), and luminescence measured by a ViewLux 1430 Ultra HTS (Perkin Elmer). References: Schwinn MK, Machleidt T, Zimmerman K, Eggers CT, Dixon AS, Hurst R, Hall MP, Encell LP, Binkowski BF, Wood K V. 2018. […]

Where [3] appears, read: at 45.9 µM (top of the series), tumour line B.
Setting [4] is: at 45.9 µM (top of the series), tumour line D.
[5] abbreviates: at 46 µM (top of the series), tumour line A.
Where [6] appears, read: at 108 µM (top of the series), tumour line B.

“And” between values parts separate entries of the source, which are not always exact repeats. Equal entries are not always repeated. Records with an inconclusive call do not appear. Unmarked numbers belong to inactive results. The source made the active and inactive calls. Calls come from the whole dose curve; as a rule, active = well fitted curve in the direction sought with a large enough effect; inconclusive = small, poorly fitted or top-dose-only effect, or another doubt; inactive = no such curve, though single readings can be large; an effect the other way counts as inactive or inconclusive.
Potency is the fitted concentration of half-maximal effect.

Take `CCOC(=O)c1cncn1C(C)c1ccccc1` (configuration not stated): the Potency result with Hek293T, in the test on JEG-3, in the test with OV90, in the test with PA-1, in the test with SKOV3 and in the test on Tov-21-G was “inactive” throughout. Moreover, the Potency result with Tov112D and in the test on astro was “inactive” each time. Also, the activity, negative = cell killing in test [1] (at 21.2 µM (top of the series), tumour line B) was 0.856%; in test [1] (at 21.2 µM (top of the series), tumour line D), -20.7%.
On to `Cc1nnc2n1-c1sc(CCC(=O)N3CCOCC3)cc1C(c1ccccc1Cl)=NC2`, for which the Potency result with Hek293T, in the test with JEG-3, in the test on OV90, with PA-1, in the test on SKOV3 and in the test on Tov-21-G was “inactive” each time. The Potency entry in the test on Tov112D and in the test on astro was “inactive” throughout. Moreover, the activity, negative = cell killing in [1] (setting [3]) is -14.3% and -9.87%; in test [1] (setting [4]), -19.2% and -29.4%; in [1] (setting [5]), -18.9%.
Regarding `CC(C)(C)OC(=O)c1ncn2c1[C@@H]1CCCN1C(=O)c1c(Br)cccc1-2`, the Potency entry in the test on Hek293T, in the test on JEG-3, with OV90, in the test on PA-1, in the test on SKOV3 and with Tov-21-G was “inactive” in each case. The Potency entry in the test on Tov112D and with astro was “inactive” throughout. Also, the values for the activity, negative = cell killing in test [1] (setting [3]) and in test [1] (setting [4]) were -9.06% and -11.3%, respectively.
With `COc1cc(C[C@@H](C)N)c(OC)cc1C`, the Potency result in the test on Hek293T, in the test with JEG-3, with PA-1, with SKOV3, in the test on Tov-21-G and with Tov112D was “inactive” each time. Further, the Potency entry with astro is “inactive”. Further, the activity, negative = cell killing is -21.2% in test [1] (setting [6]) and -18.9% in test [1] (at 108 µM (top of the series), tumour line D). Also, the Potency in [1] (tumour line A) was 31.6 µM (active).
For `NC1(c2ccccc2)CCCCC1`, the Potency entry with Hek293T, with JEG-3, with OV90, in the test on PA-1, in the test with Tov-21-G and in the test with astro was “inactive” throughout. In addition, the activity, negative = cell killing in [1] (at 91.6 µM (top of the series), tumour line B) was -7.4%. Moreover, the Potency in test [1] (tumour line A) was 63.1 µM (active).
Consider `CCOC(C(=O)OCCN(C)C)(c1ccccc1)c1ccccc1`, for which the Potency entry in the test with Hek293T, in the test with JEG-3, in the test with PA-1, in the test with SKOV3, with Tov-21-G and in the test with Tov112D was “inactive” in each case.
In the case of `Cc1ccc([N+](=O)[O-])[c]2c1[O][Hg]2`, the Potency in the test with Hek293T is 5.62 µM (active); in the test on JEG-3 it was 3.55 µM (active); in the test on OV90, 12.6 µM (active); with PA-1, 2.82 µM (active); in the test with SKOV3 it was 3.98 µM (active); in the test with Tov-21-G, 2 µM (active). The Potency was 5.62 µM (active) in the test with Tov112D, 6.25 µM (active) in test [2] (HiBiT) and 14 µM (active) in test [2] (Viability).
With `CN1C(=O)CN=C(c2ccccc2)c2cc(Cl)ccc21`, the Potency entry in the test on Hek293T, in the test with JEG-3, with OV90, in the test with PA-1, in the test on Tov-21-G and with Tov112D was “inactive” throughout. For the same compound, the Potency result in the test on astro is “inactive”. The activity, negative = cell killing is -4.05% in test [1] (setting [3]) and -1.05% in test [1] (setting [4]).
Turning to `CC1Sc2c(C(=O)O)c(=O)c3cc(F)c(N4CCNCC4)cc3n21` (configuration not stated), the Potency entry in the test on Hek293T, with JEG-3, in the test on OV90, in the test with PA-1, with Tov-21-G and in the test on Tov112D was “inactive” each time.
For the compound `COc1cc(CC(C)N)cc2c1OCO2` (configuration not stated), the Potency entry with Hek293T, in the test with JEG-3, in the test with OV90, with PA-1, with Tov-21-G and in the test with Tov112D was “inactive” each time. In addition, the activity, negative = cell killing in test [1] (setting [6]) was -12.8%. The Potency in test [1] (tumour line A) was 35.5 µM (active).
Turning to `C[C@H]1C(=O)O[C@@H]2CCN3CC=C(COC(=O)[C@](C)(O)[C@]1(C)O)[C@H]23`, the Potency entry with Hek293T, in the test on JEG-3, in the test with OV90, in the test with PA-1, with Tov-21-G and in the test with Tov112D was “inactive” in each case. Moreover, in the test on astro, the Potency result was “inactive”. The values for the activity, negative = cell killing in [1] (setting [3]), in [1] (setting [4]) and in [1] (setting [5]) were -12.9%, -22.3% and -27.9%, respectively.
